Experimental data: PubChem BioAssay AID1159580 (chemical genetic matrix, 2015)
“And” between values parts separate entries of the source, which are not always exact repeats. Equal entries are not always repeated. Among all 5,500 compounds or so, about 2,000 (36%) were called active. Another 18% or so got no clear call; they are omitted. Cut-off read from the data, not from the text of the source: active = normalized growth mostly below about 0.91 (no sharp cut-off); inconclusive = no clear call, values can overlap the other calls; inactive = mostly above about 0.92. This is one part of the list.

Experiment: chemical genetic growth profiling, strain panel (AID 1159580);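 note: tested at 20 µM; growth read once vehicle control cultures reached saturation at 30 °C; 1 = growth at the plate median or of vehicle wells; lower values mean less growth of the strain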
Conditions: S. cerevisiae deletion strains, growth OD

Measured: normalized growth

O=C1C(Cl)=C(Cl)C(=O)C(Cl)=C1Cl
inactive: locus YAL030W, strain snc1, hits give low values 0.986 | locus YBL061C, strain skt5, hits give low values 0.994 | locus YBR023C, strain chs3, hits give low values 0.927 | locus YBR171W, strain sec66, hits give low values 0.967 | locus YBR229C, strain ROT2, hits give low values 0.979 | locus YBR231C, strain swc5, hits give low values 0.96 | locus YCL016C, strain dcc1, hits give low values 0.919 | locus YCL029C, strain bik1, hits give low values 0.929 | locus YCL069W, strain vba3, hits give low values 0.985 | locus YCR088W, strain abp1, hits give low values 0.949 | locus YDL005C, strain med2, hits give low values 1 | locus YDL040C, strain nat1, hits give low values 0.976 | locus YDL101C, strain DUN1, hits give low values 0.941 | locus YDR001C, strain nth1, hits give low values 0.991 | locus YDR069C, strain doa4, hits give low values 0.92 | locus YDR137W, strain rgp1, hits give low values 0.978 | locus YDR159W, strain sac3, hits give low values 1.03 | locus YDR195W, strain ref2 0.894 | locus YDR297W, strain sur2, hits give low values 0.997 | locus YDR334W, strain swr1, hits give low values 0.98 | locus YDR335W, strain msn5, hits give low values 0.963 | locus YEL037C, strain rad23, hits give low values 0.99 | locus YEL061C, strain CIN8 (second series), hits give low values 0.954 | locus YER016W, strain bim1, hits give low values 0.979 | locus YER111C, strain swi4, hits give low values 0.993 | locus YGL167C, strain pmr1, hits give low values 0.982 | locus YGL173C, strain kem1, hits give low values 0.958 | locus YGL227W, strain vid30, hits give low values 0.997 | locus YGL240W, strain doc1, hits give low values 0.99 | locus YGL253W, strain hxk2, hits give low values 0.993 | locus YHR142W, strain chs7, hits give low values 0.928 | locus YJL092W, strain hpr5, hits give low values 0.94 | locus YJL095W, strain BCK1 (second series), hits give low values 0.978 | locus YJL115W, strain asf1, hits give low values 0.979 | locus YJL129C, strain trk1, hits give low values 1 | locus YJL134W, strain LCB3, hits give low values 0.937 | locus YJL154C, strain vps35, hits give low values 0.984 | locus YJL187C, strain SWE1 (second series), hits give low values 0.982
active: locus YAL013W, strain DEP1, hits give low values 0.483 | locus YAL021C, strain ccr4, hits give low values 0.883 | locus YAL026C, strain drs2, hits give low values 0.831 | locus YBR009C, strain hhf1, hits give low values 0.843 | locus YBR021W, strain FUR4, hits give low values 0.293 | locus YBR279W, strain paf1, hits give low values 0.929 | locus YCL011C, strain gbp2, hits give low values 0.865 | locus YDL035C, strain GPR1, hits give low values 0.525 | locus YDL074C, strain BRE1, hits give low values 0.531 | locus YDL134C, strain PPH21, hits give low values 0.499 | locus YDL185W, strain tfp1, hits give low values 0.118 | locus YDL192W, strain arf1, hits give low values 0.239 | locus YDR101C, strain arx1, hits give low values 0.881 | locus YDR150W, strain NUM1, hits give low values 0.79 | locus YDR162C, strain NBP2, hits give low values 0.384 | locus YDR318W, strain mcm21, hits give low values 0.181 | locus YDR388W, hits give low values 0.164 | locus YDR392W, strain spt3, hits give low values 0.686 | locus YDR502C, strain sam2, hits give low values 0.61 | locus YEL003W, strain gim4, hits give low values 0.881 | locus YEL061C, strain CIN8, hits give low values 0.711 | locus YER015W, strain faa2, hits give low values 0.878 | locus YER110C, hits give low values 0.704 | locus YER155C, strain BEM2 (second series), hits give low values 0.763 | locus YER155C, strain BEM2, hits give low values 0.509 | locus YER167W, strain BCK2, hits give low values 0.198 | locus YFR010W, strain ubp6, hits give low values 0.891 | locus YGL078C, strain dbp3, hits give low values 0.077 | locus YGL086W, strain mad1, hits give low values 0.252 | locus YGL248W, strain PDE1, hits give low values 0.502 | locus YGR078C, strain PAC10, hits give low values 0.226 | locus YGR135W, strain pre9, hits give low values 0.335 | locus YGR229C, strain SMI1, hits give low values 0.0849 | locus YGR252W, strain gcn5, hits give low values 0.195 | locus YHR013C, strain ard1, hits give low values 0.829 | locus YHR027C, strain rpn1, hits give low values 0.904 | locus YHR030C, strain SLT2, hits give low values 0.281 and 0.105 | locus YHR079C, strain IRE1 (second series), hits give low values 0.91 | locus YHR079C, strain IRE1, hits give low values 0.129 | locus YHR094C, strain hxt1, hits give low values 0.614 | locus YHR129C, strain ARP1, hits give low values 0.655 | locus YHR200W, strain rpn10, hits give low values 0.27 | locus YIL066C, strain RNR3, hits give low values 0.634 | locus YIL073C, strain SPO22, hits give low values 0.5 | locus YIL125W, strain kgd1, hits give low values 0.0634 | locus YIR030C, strain dcg1, hits give low values 0.85 | locus YJL095W, strain BCK1, hits give low values 0.724 and 0.122 | locus YJL164C, strain tpk1, hits give low values 0.892 | locus YJL166W, strain qcr8, hits give low values 0.871 | locus YJL168C, strain set2, hits give low values 0.8 | locus YJR043C, strain POL32, hits give low values 0.671 | locus YJR066W, strain TOR1, hits give low values 0.0486 | locus YJR075W, strain HOC1, hits give low values 0.566
